Assays:
Assay in all cases: DAPPL (digital affinity profiling via proximity ligation, sequencing); 10 mM Tris-HCl pH 7.5, 50 mM NaCl, 1 mM DTT, 4% glycerol, room temperature, 30 min; GST-TFs on glutathione beads, 16-mer random dsDNA library, 0.1% formaldehyde crosslink after washing; high values mean tight binding
FEV = target: T1, FEV (Homo sapiens, UniProt Q99581 1-238); details: protein: recombinant; tags: N-terminal GST; dsDNA, one strand shown
T1 sequence: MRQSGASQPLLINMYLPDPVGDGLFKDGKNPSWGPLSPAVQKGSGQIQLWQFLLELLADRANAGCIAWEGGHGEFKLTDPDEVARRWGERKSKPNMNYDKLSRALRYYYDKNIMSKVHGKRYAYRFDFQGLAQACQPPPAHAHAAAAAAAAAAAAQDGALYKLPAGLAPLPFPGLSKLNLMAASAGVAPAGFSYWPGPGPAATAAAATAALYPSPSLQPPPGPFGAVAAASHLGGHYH
Summary of the method: (§1)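 In yeast, human transcription factors were expressed with a GST fusion, then pulled down on glutathione beads and given DNA barcodes. Pooled with a tag-only sample, they were exposed to 200 nmole of a 16-mer random double-stranded DNA library (Tris/NaCl/DTT/glycerol buffer, room temperature, 30 min), washed, crosslinked with 0.1% formaldehyde, proximity-ligated using BsaI/T4 ligase for 1 h at 37 °C, PCR-amplified and read on an Illumina NextSeq500. Each hexamer's frequency of reads for a factor, divided by the matching frequency for the tag-only sample, gives the binding signal.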

ETV5 = ETV5 (Homo sapiens, UniProt P41161 1-510); details: protein: recombinant; tags: N-terminal GST; dsDNA, one strand shown
ETV5, sequence (P41161 whole entry): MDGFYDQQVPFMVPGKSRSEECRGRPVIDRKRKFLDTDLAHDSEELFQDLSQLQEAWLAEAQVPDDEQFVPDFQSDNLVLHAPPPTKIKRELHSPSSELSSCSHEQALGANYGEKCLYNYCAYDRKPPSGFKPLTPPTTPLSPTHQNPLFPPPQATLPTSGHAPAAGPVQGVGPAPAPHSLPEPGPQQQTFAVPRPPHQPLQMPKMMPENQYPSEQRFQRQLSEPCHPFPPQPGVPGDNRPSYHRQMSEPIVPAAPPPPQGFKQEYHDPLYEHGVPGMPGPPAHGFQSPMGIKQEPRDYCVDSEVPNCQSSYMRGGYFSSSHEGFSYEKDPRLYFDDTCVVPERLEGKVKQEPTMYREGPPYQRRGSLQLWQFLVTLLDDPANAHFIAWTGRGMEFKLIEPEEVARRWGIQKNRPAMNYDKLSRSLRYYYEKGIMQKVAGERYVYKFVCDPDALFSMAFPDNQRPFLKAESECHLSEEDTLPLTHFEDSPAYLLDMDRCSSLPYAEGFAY
Summary of the method: as §1

HSF1 = HSF1 (Homo sapiens, UniProt Q00613 1-529); details: protein: recombinant; tags: N-terminal GST; chain copies: 3; dsDNA, one strand shown
HSF1, sequence (Q00613 whole entry): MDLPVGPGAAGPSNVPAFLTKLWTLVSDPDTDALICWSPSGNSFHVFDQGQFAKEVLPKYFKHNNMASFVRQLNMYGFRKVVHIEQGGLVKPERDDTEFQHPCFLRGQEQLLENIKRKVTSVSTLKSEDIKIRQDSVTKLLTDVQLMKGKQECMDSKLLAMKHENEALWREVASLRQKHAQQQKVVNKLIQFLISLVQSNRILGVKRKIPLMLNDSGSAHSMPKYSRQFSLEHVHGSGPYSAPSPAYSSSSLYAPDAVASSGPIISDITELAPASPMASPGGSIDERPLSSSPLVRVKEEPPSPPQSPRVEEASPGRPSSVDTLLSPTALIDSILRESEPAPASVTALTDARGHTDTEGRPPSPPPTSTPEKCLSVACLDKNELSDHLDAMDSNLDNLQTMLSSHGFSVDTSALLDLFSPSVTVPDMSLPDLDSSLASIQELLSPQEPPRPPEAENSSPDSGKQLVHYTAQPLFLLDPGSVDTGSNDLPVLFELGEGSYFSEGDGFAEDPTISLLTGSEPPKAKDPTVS
Summary of the method: as §1

SPIC = target: T2, SPIC (Homo sapiens, UniProt Q8N5J4 1-248); details: protein: recombinant; tags: N-terminal GST; dsDNA, one strand shown
T2 sequence: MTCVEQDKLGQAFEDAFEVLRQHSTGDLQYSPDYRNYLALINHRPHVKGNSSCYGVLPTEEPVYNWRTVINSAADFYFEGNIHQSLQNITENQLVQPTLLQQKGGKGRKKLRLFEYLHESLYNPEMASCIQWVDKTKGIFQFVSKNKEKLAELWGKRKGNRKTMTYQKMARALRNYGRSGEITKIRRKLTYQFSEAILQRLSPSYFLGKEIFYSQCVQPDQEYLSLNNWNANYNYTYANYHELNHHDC
Summary of the method: as §1

ELF4 = ELF4 (Homo sapiens, UniProt Q99607 1-663); details: protein: recombinant; tags: N-terminal GST; dsDNA, one strand shown
ELF4, sequence (Q99607 whole entry): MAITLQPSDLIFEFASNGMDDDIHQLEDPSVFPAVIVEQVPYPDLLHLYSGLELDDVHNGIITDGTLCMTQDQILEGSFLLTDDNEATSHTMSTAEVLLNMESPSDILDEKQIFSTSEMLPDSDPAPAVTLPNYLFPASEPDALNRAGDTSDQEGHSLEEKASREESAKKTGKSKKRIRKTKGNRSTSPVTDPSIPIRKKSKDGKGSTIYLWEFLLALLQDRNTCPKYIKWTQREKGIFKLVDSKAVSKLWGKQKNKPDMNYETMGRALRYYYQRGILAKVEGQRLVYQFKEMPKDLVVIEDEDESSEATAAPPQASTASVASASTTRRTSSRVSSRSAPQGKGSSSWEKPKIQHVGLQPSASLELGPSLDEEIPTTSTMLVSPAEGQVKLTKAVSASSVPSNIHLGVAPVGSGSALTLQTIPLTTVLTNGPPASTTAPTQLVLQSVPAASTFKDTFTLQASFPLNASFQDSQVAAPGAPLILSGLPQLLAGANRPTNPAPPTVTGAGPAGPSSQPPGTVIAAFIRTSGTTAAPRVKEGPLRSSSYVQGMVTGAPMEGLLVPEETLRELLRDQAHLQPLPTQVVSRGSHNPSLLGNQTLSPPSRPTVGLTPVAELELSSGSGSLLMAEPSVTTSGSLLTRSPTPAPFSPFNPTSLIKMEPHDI
Summary of the method: as §1

ELK4 = target: T3, ELK4 (Homo sapiens, UniProt P28324-2 1-405); details: protein: recombinant; tags: N-terminal GST; dsDNA, one strand shown
T3 sequence: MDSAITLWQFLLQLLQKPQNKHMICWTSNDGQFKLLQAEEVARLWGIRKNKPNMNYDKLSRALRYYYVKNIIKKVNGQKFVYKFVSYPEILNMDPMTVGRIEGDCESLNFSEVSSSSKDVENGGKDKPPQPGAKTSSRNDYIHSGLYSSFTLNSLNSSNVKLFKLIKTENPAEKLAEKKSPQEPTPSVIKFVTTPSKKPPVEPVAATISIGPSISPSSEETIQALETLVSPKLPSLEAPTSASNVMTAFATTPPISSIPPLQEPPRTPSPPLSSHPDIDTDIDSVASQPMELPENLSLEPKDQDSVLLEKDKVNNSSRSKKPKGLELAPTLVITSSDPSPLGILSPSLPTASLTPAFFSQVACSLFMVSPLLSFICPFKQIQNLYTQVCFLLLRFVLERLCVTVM
Summary of the method: as §1

ETV2 = target: T4, ETV2 (Homo sapiens, UniProt O00321 1-342); details: protein: recombinant; tags: N-terminal GST; dsDNA, one strand shown
T4 sequence: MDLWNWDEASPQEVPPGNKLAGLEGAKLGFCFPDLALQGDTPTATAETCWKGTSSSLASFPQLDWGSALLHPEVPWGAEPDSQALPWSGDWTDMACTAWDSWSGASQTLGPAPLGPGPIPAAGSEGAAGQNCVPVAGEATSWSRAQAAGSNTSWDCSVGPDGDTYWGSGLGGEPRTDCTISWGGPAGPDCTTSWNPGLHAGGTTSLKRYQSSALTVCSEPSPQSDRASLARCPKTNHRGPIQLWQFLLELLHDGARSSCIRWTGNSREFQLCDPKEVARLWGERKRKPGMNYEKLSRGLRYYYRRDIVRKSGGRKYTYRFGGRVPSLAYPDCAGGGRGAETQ
Summary of the method: as §1

ELF3 = target: T5, ELF3 (Homo sapiens, UniProt P78545 1-371); details: protein: recombinant; tags: N-terminal GST; dsDNA, one strand shown
T5 sequence: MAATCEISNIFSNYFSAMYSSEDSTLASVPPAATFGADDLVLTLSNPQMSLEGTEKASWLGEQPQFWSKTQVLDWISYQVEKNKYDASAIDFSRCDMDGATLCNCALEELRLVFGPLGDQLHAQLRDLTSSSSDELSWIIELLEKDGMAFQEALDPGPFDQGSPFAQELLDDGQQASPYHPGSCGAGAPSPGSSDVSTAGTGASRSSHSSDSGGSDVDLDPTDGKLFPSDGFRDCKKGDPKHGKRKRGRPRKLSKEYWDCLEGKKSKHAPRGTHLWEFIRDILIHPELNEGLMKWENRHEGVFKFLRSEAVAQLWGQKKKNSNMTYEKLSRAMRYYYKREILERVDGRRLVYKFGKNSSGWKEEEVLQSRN
Summary of the method: as §1

ETV1 = ETV1 (Homo sapiens, UniProt P50549 1-477); details: protein: recombinant; tags: N-terminal GST; dsDNA, one strand shown
ETV1, sequence (P50549 whole entry): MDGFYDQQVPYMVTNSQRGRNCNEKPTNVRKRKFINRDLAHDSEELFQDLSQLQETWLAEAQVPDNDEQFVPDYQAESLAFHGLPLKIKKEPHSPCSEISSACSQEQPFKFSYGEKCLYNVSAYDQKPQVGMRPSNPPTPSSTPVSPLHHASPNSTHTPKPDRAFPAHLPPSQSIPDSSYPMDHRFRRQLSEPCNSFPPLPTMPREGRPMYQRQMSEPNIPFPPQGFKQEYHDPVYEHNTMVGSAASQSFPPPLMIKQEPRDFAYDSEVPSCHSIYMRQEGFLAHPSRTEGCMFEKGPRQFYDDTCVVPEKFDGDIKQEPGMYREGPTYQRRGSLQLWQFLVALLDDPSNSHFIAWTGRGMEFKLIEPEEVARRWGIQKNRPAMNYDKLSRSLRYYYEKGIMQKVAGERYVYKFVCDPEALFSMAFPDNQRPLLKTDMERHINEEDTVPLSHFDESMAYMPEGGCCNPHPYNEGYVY
Summary of the method: as §1

Which binding signal (FEV) does the source give for CTCGCC here?
Its binding signal is 1.21 fold enrichment (6-mer frequency, TF over GST control).

What about the binding signal (ETV5) of the same sequence?
Its binding signal is 1.23 fold enrichment (6-mer frequency, TF over GST control).

And the binding signal (HSF1)?
The binding signal was 1.06 fold enrichment (6-mer frequency, TF over GST control).

What about the binding signal (SPIC) of the same sequence?
Its binding signal is 1.2 fold enrichment (6-mer frequency, TF over GST control).

What about the binding signal (ELF4) of the same sequence?
Its binding signal is 1.29 fold enrichment (6-mer frequency, TF over GST control).

And the binding signal (ELK4)?
The binding signal was 1.31 fold enrichment (6-mer frequency, TF over GST control).

What about the binding signal (ETV2) of the same sequence?
Its binding signal is 1.32 fold enrichment (6-mer frequency, TF over GST control).

What about the binding signal (ELF3) of the same sequence?
The binding signal was 1.43 fold enrichment (6-mer frequency, TF over GST control).

What about the binding signal (ETV1) of the same sequence?
The binding signal was 1.26 fold enrichment (6-mer frequency, TF over GST control).

From PMC7862700, “An all-to-all approach to the identification of sequence-specific readers for epigenetic DNA modifications on cytosine”
